This is part of a sample that, as a whole, favours compounds with a hit. Of some 83,000 tested, about 20% had one in any assay.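 Results are percent growth after 48 hours of single-concentration exposure. 100 means growth as in untreated cells, lower positive values show inhibition; negative values down to -100 show cell death.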 Values without a mark were called inactive. Activity calls are given as the source filed them. The calls were made as follows: active = growth percent below 10; inactive = the rest.

The test relates to NCI-H23 lung. Briefly: NCI-60 one-dose screen, 48 h (100 = growth as untreated, 0 = no growth, -100 = all killed). The conditions noted are these: 10 µM unless noted.
As to `Clc1nnc2c3ccccc3ccn12`, the growth is 113%.

As for `COc1ccc(-c2nn(C(=O)NCCN(C)C)cc2-c2ccncc2)cc1Cl`, the growth is 63.5%.

`CCN1C(=O)N(CC)C2C1NN=c1s/c(=C\c3ccco3)c(=O)n12` (centres undefined): the growth is 37.3%.

`CC(C)N(C(=S)SSC(=S)N(C(C)C)C(C)C)C(C)C`: the growth was 101%.

Consider `CC(C)=CC[C@@H]1CC2(CC=C(C)C)C(=O)C(OC3(C(=O)c4ccccc4)C(=O)C4(CC=C(C)C)C[C@@H](CC=C(C)C)C(C)(C)C(CC=C(C)C)(C4=O)C3=O)(C(=O)c3ccccc3)C(=O)C(CC=C(C)C)(C2=O)C1(C)C` (some centres undefined), for which the growth was 10.3%.

For the molecule `CCCCCCCCCCCCCCCC1=NCCN1`, the growth is 72.5%.

Regarding `COc1cc([N+](=O)[O-])cc(OC)c1OC`, the growth was 107%.

Consider `NNC(=O)CSc1nc2scc(-c3ccccc3)c2c(=O)n1-c1ccccc1`, for which the growth is 101%.

`C=CCN(CC#N)CC=C`: the growth was 106%.

For `CCOC(=O)Cn1c(-c2nonc2NC(=O)c2ccccc2F)nc2ccccc21`, the growth is 76.2%.

As for `CCCCCCCOc1cccc(/C=C2\N=C3SCCCN3C2=O)c1`, the growth is 97.3%.

With `Cc1c2c(cc3c1[nH]c1ccccc13)C=NCC2`, the growth is 88.7%.

For `COc1cc(OC)c(Cl)cc1N`, the growth was 105%.

`CS(=O)(=O)c1ccc(C(=O)Nc2ccc(Cl)c(-c3ccccn3)c2)c(Cl)c1`: the growth is 27.3%.

As to `Cc1cc([N+](=O)[O-])c(C)cc1N`, the growth was 103%.

For the molecule `COc1cnc2c(c1)C(=O)c1c-2n(CCCN2CCNCC2)c(=O)c2cc(Cl)ccc12`, the growth is -63.2% (active).

Turning to `COc1cc(/C=C2\CN(C(=O)OC(C)(C)C)C/C(=C\c3ccc(O)c(OC)c3)C2=O)ccc1O`, the growth is 97.8%.

For the molecule `CCN1C(=O)C(C)C=C(C)C=C1C` (centres undefined), the growth is 102%.

As for `COCc1nc(NS(=O)(=O)c2ccc(N)cc2)nc(C)c1Br`, the growth was 97.1%.

For `O=c1c2cc(Br)cc(Br)c2nc(-c2ccc(Cl)cc2)n1/N=C\c1ccccc1F`, the growth is 62.9%.

As to `CCCCCCCCCCCCCC1=NC(C)(C)CN1C(C)C`, the growth was -4.87% (active).

Consider `CCC(=O)OCc1ccc(OC)cc1`, for which the growth is 99%.

`Fc1ccc(-c2cnc3nonc3n2)c(F)c1`: the growth is 88.7%.

Consider `O=S(=O)(Nc1ccc2ccccc2c1)N1CCCCC1`, for which the growth was 56.6%.

As for `CCn1c(Cc2ccccc2Nc2c(Cl)cccc2Cl)nnc1SCC(=O)Nc1cccc(OC)c1`, the growth is 85%.

With `CCN(CC)CC(=O)Nc1c(C)ccc(N)c1C`, the growth is 101%.

For the molecule `C=C1C[C@@]2(C)C(CC[C@]3(C)C2CC=C2C4CC(C)(C)C[C@@H](OC(=O)/C(C)=C\C)[C@]4(C(=O)O)CC[C@]23C)C(C)(C)C1=O` (some centres undefined), the growth is -45.6% (active).

For `C=C1C(=O)O[C@H]2[C@H]1CC/C(COC(=O)NCc1cccc(OC)c1)=C\CC[C@@]1(C)O[C@@H]21`, the growth was 73.4%.

In the case of `CCCCOc1nc2ccccc2cc1/C=C/c1cc(/C=C/c2cc3ccccc3nc2OCCCC)n(-c2ccccc2)n1`, the growth was 103%.

On to `CCCCc1nc(Cl)c(C2CC(c3ccc(S(N)(=O)=O)cc3)=NN2c2cc(Cl)cc(Cl)c2)[nH]1` (centres undefined), for which the growth was 51.9%.

In the case of `O=C(N/N=C\c1cc(Br)ccc1O)c1ccncc1`, the growth is 43.5%.

Consider `CC(C)C/C=C/C=C/C(=O)N[C@@H](CC(N)=O)C(=O)N[C@@H]1C(=O)N[C@H](c2ccc(O)cc2)C(=O)N[C@H](CCCN)C(=O)N[C@H]([C@@H](C)O)C(=O)N[C@H](c2ccc(O)cc2)C(=O)N[C@H](c2ccc(O)cc2)C(=O)N[C@H]([C@H](C)O)C(=O)N[C@H](Cc2ccccc2)C(=O)N[C@H](CCCN)C(=O)N[C@H](c2ccc(O[C@H]3O[C@@H](CO)[C@@H](O)[C@@H](O)[C@H]3O[C@@H]3O[C@H](CO)[C@H](O)[C@H](O)[C@@H]3O)cc2)C(=O)N[C@H]([C@H](C)O)C(=O)N[C@H](c2ccc(O)cc2)C(=O)NCC(=O)N[C@H](CC(C)C)C(=O)N[C@H](C)C(=O)N[C@H](c2ccc(O)c(Cl)c2)C(=O)O[C@@H]1C(N)=O`, for which the growth is 39.5%.

Take `CN(C)c1ccc(/C=C\c2cccc[n+]2C)cc1`: the growth was 46.6%.

Consider `COC(=O)CSc1ccc(Cl)cc1`, for which the growth was 102%.

As for `S=C(S)Oc1cccc2cccnc12`, the growth is 106%.

`O=C1NN(C(=O)c2ccccc2)C(c2ccc(Cl)c(Cl)c2)=C/C1=C\c1ccccc1[N+](=O)[O-]`: the growth was -16.9% [6.75 µM] (active).

On to `CCOC(=O)Nc1ccc2nc(Sc3ccc(Cl)cc3)sc2c1`, for which the growth is 54.2%.

Regarding `COc1cc(C2CC(c3cccc(Nc4ccnc5cc(Cl)ccc45)c3)=NN2C=O)cc(OC)c1OC` (centres undefined), the growth was 4.02% (active).

Consider `c1cn2cc(-c3ccc4ncn(C5CCCCC5)c4c3)nc(-c3ccc4c(c3)ncn4C3CCCCC3)c2n1`, for which the growth is -41.5% (active).

The record behind these values is PubChem BioAssay (NCI).
